Hits are enriched below; roughly 4.1% of the tested compounds scored in any of these assays.
TROY signal inh: inhibitors of TROY-dependent NF-kB signaling; Q293 LMP1-TROYcd NF-kB luciferase reporter, 4 h; inhibition, % at 10 µM; 360,000 tested, 0.98% active; AID 1347056;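 active = compounds whose plate-normalised and pattern-corrected inhibition of the luciferase reporter signal at the single screening dose is 50% or more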
TRPM1 prom inh: inhibitors of MITF-driven TRPM1 promoter in melanoma cells; inhibition, % at 12.5 µM; SK-MEL-5 TRPM1 promoter luciferase, 24 h; 330,000 tested, 0.83% active;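 active = mean inhibition across replicates of 60% or more, whatever share of single replicates reaches that level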
Peg3 prom inh: Peg3 promoter activity inhibition; HeLa PEG-Prom luciferase reporter, luminescence, overnight; 360,000 tested, 1.7% active; inhibition, % at 20 µM;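 active = inhibition of at least 50% at 20 µM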
Shn3 3UTR inh: Schnurri-3 reporter inhibition in Clone20 osteoblasts; Clone20 osteoblast Shn3 3'UTR firefly luciferase, 24 h; inhibition, % at 12.5 µM; 360,000 tested, 0.52% active; AID 588674;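 active = mean inhibition of at least 75% with every replicate also reaching 75%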;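 also: 0% = median of neutral control wells and 100% = pilot-screen positive control compound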
TWEAK Fn14 block: inhibitors of TWEAK-Fn14 interaction signaling. TWEAK-stimulated Fn14 reporter cells, luciferase luminescence, 8 h. 360,000 tested, 2% active. inhibition, % at 10 µM; in the data active = inhibition above about 50%
LMP1 NFkB inh: Epstein-Barr LMP1 NF-kappaB reporter inhibition; LMP1-induced NF-kappaB luciferase reporter cells, luminescence; inhibition, % at 12.5 µM; 350,000 tested, 0.69% active; in the data active = inhibition above about 41%;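 also: 0% = neutral control wells and 100% = reference inhibitor control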
Active calls of the source: *; ? = inconclusive; . = no result given.

SMILES	TROY signal inh	TRPM1 prom inh	Peg3 prom inh	Shn3 3UTR inh	TWEAK Fn14 block	LMP1 NFkB inh
COCCN(C(=O)CSc1nnc(-c2cccc(F)c2)n1N)c1c(N)n(CC(C)C)c(=O)[nH]c1=O	-9.1	-2.0	2.7	4.2	-8.9	1.5
Cc1ccc(NC(=O)/C=C/c2ccc3c(c2)OCO3)cc1S(=O)(=O)N1CCOCC1	13.1	5.0	1.2	17.7	2.7	-3.9
O=C(/C=C/c1ccco1)NCC1(c2ccccc2)CCCC1	87.4*	-10.2	6.2	-25.6	89.4*	4.0
CN(C)/C(=N\S(=O)(=O)c1ccccc1)c1ccc(F)cc1	-17.1	14.1	14.8	10.3	51.5*	1.4
CSc1nnc(NC(=O)c2nc(S(=O)(=O)Cc3cccc(C)c3)ncc2Cl)s1	46.2	81.0*	101.3*	96.0*	94.3*	?
CCOC(=O)c1[nH]cnc1C(=O)NC(C)C	3.0	5.3	3.6	13.5	7.3	-9.5
COCc1c(C(=O)Nc2ccc3nc(N4CCOCC4)sc3c2)oc2ccccc12	42.8	-5.5	50.8*	36.2	30.0	-6.1
CC(C)N=c1scc(-c2cccs2)n1/N=C/c1ccc(O)c(O)c1O	14.2	-2.0	-79.5	88.4*	54.3*	-21.7
CCOC(=O)C1(Cc2ccccc2)CCCN(S(=O)(=O)N(C)C)C1 (stereo unspecified)	-1.2	-2.7	12.4	-110.2	-4.4	1.6
CCCOc1ccc2oc(=O)c3c(c2c1)CCCN3C(=O)CN1CCCC(C(=O)OCC)C1 (stereo unspecified)	2.1	2.4	22.1	1.8	-0.7	1.1
O=C(CN(c1ccc(Cl)c(C(F)(F)F)c1)S(=O)(=O)c1ccccc1)N/N=C/c1cccc2c1OCCO2	2.0	10.4	44.5	21.7	31.0	6.9
CN(C)CC(O)c1ccc(C=Cc2ccc(Cl)cc2)cc1 (stereo unspecified)	-27.4	78.3*	103.5*	-21.5	-100.2	-66.3
C=C1CCC2C(C)(C(=O)O)CCCC2(C)C1CCC(CO)CCO (stereo unspecified)	12.6	.	107.0*	2.8	5.0	.
Cc1ccccc1NCC(=O)N/N=C/C(Br)=C/c1ccccc1	20.4	4.4	-15.4	69.8	57.7*	-4.0
COc1ccc(C)cc1NC(=O)CNC(=O)c1sc2ccccc2c1Cl	-9.2	15.4	3.3	-3.1	-6.4	-66.3
O=c1[nH]c2ccc(Cl)cc2c(-c2ccccc2)c1SC(=S)N1CCCCC1	1.5	-8.9	26.9	-4.9	77.2*	3.4
Cc1cc(C)nc(NC(N)=NCCc2c[nH]c3ccccc23)n1	8.6	36.3	31.1	-17.9	7.8	12.2
COc1ccc(CC(=O)NCCC(C)C)cc1S(=O)(=O)N1CCOCC1	-12.7	12.7	9.4	-2.3	15.0	-2.5
CC(=O)Nc1ccc(-c2csc(NC(=O)Cc3cccc(F)c3)n2)cc1	25.7	-6.3	-19.2	-6.6	22.4	-10.1
CCOC(=O)c1sc(NC(=O)c2cc(-c3ccc(C)cc3)nc3ccccc23)c(C#N)c1C	48.5	26.5	2.1	13.4	61.9*	5.2
Oc1ccc(/C=N/N=C(c2ccccc2)c2ccccc2)c(O)c1O	-16.9	-2.7	-10.1	-22.8	43.0	5.5
COc1cccc(CNC(=O)C2CC(=O)N(c3ccc4c(c3)OCCO4)C2)c1 (stereo unspecified)	-14.3	-6.7	-0.7	-7.5	3.8	-4.9
CC1(C)Cc2c(C#N)c(SCCOc3ccccc3)nc(N3CCOCC3)c2CO1	-2.9	-0.2	38.0	11.9	52.9*	-6.0
CC(C)c1ccc(CC(=O)N2CCC2(C)C(=O)Nc2ccc3c(c2)OCCO3)cc1 (stereo unspecified)	44.6	.	17.3	2.5	51.2*	.
O=C(CSc1ccc(Cl)cc1)N/N=C/c1ccc([N+](=O)[O-])o1	4.2	61.8*	-28.5	-14.6	-1.9	-20.9
CC(C)COC(=O)c1ccc2c(c1O)C(=O)c1ccccc1C2=O	28.9	4.9	-224.7	4.4	70.8*	-40.2
Oc1ccc(/C=N/Nc2ccnc3cc(Cl)ccc23)c(O)c1O	-6.5	-8.8	12.9	6.7	-6.9	3.8
C=CC[n+]1c(/C=C2\C=Cc3cc(C)ccc3N2CC)ccc2ccccc21	39.8	78.2*	35.4	93.5*	57.2*	45.4*
Oc1ccc(/C=N/Nc2ccnc3cc(Cl)ccc23)cc1O	0.6	8.3	74.0*	56.3	-79.6	-2.6

Compound activity: PubChem BioAssay, several laboratories
